The whole screen tested about 310,000 compounds, of which about 11,000 (3.5%) were called active. About 4% were inconclusive and are not listed. The entries come from a sample that favours actives as a whole. Unmarked numbers belong to inactive results. The call rests on the fitted dose curve; in most records, active means well fitted inhibition curve with a large enough effect; inconclusive means small, poorly fitted or top-dose-only effect, or another doubt; inactive means no such curve, though single readings can be large or run the other way.
Each molecule was assayed against 4'-phosphopantetheinyl transferase ffp (Bacillus subtilis) (UniProt Q9F4F7) (assay: qHTS Assay for Inhibitors of Bacillus subtilis Sfp phosphopantetheinyl transferase (PPTase)). Details: Biochemical Sfp PPTase activity.
How it was run: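 Fluorescence-quenching assay with 15 nM Sfp, 5 uM rhodamine-CoA and 12.5 uM BHQ-2-labelled ybbR peptide in pH 7.6 Hepes/MgCl2 buffer. Enzyme was pre-incubated with compound for 15 min at room temperature. Rate was taken from the 30-min fluorescence change (525/598 nm).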
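Further: the enzyme is Sfp with the accession as filed and its product quenches rhodamine fluorescence.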
Potency means the concentration at half of the fitted maximal effect.
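Wherever largest response in the series, negative = inhibition is given: 0% = enzyme reaction without inhibitor and -100% = no enzyme wells.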

SMILES	largest response in the series, negative = inhibition	Potency
COc1cc(C(=O)NN(CCC#N)C2=NS(=O)(=O)c3ccccc32)cc(OC)c1OC	11.7%	
CCCN1CCC(=O)N(C(CSc2ccc(OC)cc2)Cc2ccccc2)CC1 (configuration not stated)	-7.33%	
CC(=O)N(C1=C(Cl)C(=O)c2ccccc2C1=O)c1ccc(C(=O)O)cc1		1 µM (active)
COc1ccc(CNC(=O)CCN2C(=O)c3ccccc3C2=O)cc1	10.6%	
Cc1ccccc1NC(=S)NC(=O)Cc1ccc(Cl)cc1	1.33%	
O=C1Nc2cc(C(=O)N3CCN(c4ccc(F)cc4)CC3)ccc2NC1CSCc1cccc(F)c1 (configuration not stated)		44.7 µM (active)
Cc1nc(COc2cc3oc(=O)cc(C)c3cc2Cl)cs1	-11.1%	
Cc1ccc(S(=O)(=O)N2CCC(C(=O)NCC3CCCO3)CC2)cc1 (configuration not stated)	21.8%	
CCOc1cc(-c2cc(-c3ccc(NC(C)=O)cc3)nc(N)c2C#N)ccc1O	10.7%	
CCCCN(CC)C(=O)C1CCCN(S(=O)(=O)c2cccc3nsnc23)C1 (configuration not stated)	17.1%	
Cc1ccc(CSCC2Nc3ccc(C(=O)N4CCN(c5ccc(F)cc5)CC4)cc3NC2=O)cc1 (configuration not stated)		50.1 µM (active)
C=CCc1ccccc1OCC(=O)N/N=C/c1ccccc1OCC	-17.8%	
COc1ccc(NS(=O)(=O)c2cc3c(cc2C)N(C(C)=O)CCO3)cc1	15.7%	
CCc1c(C)sc(NC(=O)c2cccs2)c1C(N)=O		14.1 µM (active)
COCCOC(=O)c1sc(=S)n(CCOC)c1N		25.1 µM (active)
CSc1n[nH]c(=S)n1N		44.7 µM (active)
COc1cccc(NC(=O)C/C(C)=N/NC(=O)C2CCCCC2)c1	9.15%	
Cc1cccc(N=C2NN=C(c3c[nH]c4ccccc34)CS2)c1	-49.9%	
CC(C)CCn1c(=O)c2c(nc3n2CCCN3Cc2ccccc2)n(C)c1=O	4.31%	
Cc1ccc(C(=O)O)cc1NC(=O)c1ccc(Cn2nc(C)c(Cl)c2C)o1		56.2 µM (active)
C/C(=N\Nc1ncc(Cl)cc1Cl)c1cccs1		39.8 µM (active)
Cc1ccc(NC(=O)C2CCCN2S(=O)(=O)c2cccc3cccnc23)c(C)c1 (configuration not stated)	10.9%	
O=C(N/N=C/C=C/c1ccco1)c1cccs1		10 µM (active)

SMILES	largest response in the series, negative = inhibition	Potency
CCOC(=O)c1c(NC(=O)C2(C)Cc3ccccc3C(=O)O2)sc2c1CCCC2 (configuration not stated)		35.5 µM (active)
CC(=O)Nc1c2c(nn1-c1cccc(C)c1)CSC2	15.2%	
CN(Cc1ccccc1)C(=O)CCc1ccccc1	20.4%	
FCOC(C(F)(F)F)C(F)(F)F	11.5%	
COc1cc(C(=S)N2CCOCC2)cc(OC)c1OC(=O)c1ccc([N+](=O)[O-])cc1[N+](=O)[O-]	7.82%	
COc1ccc(CNC(=O)C2CCN(C(=O)c3ccccc3)CC2)cc1	8.47%	
O=C(CSc1ncn[nH]1)Nc1nsc(-c2ccccc2)n1	9.26%	
O=C(Nc1nc2ccccc2s1)c1ccc2c(c1)OCO2	16.2%	
O=C1/C(=C/c2ccc3c(c2)OCO3)Oc2cc(OCC(=O)N3CC(O)C[C@H]3C(=O)O)ccc21 (some centres not stated)	2.62%	
Cc1cccc(OCC(=O)NCCNC(=O)c2cccnc2)c1	3.63%	
COc1ccc(C)cc1NC(=S)N1CCOCC1	3.26%	
CCOc1ccc(N/C(N)=N/c2nc(C)c(C)c(=O)[nH]2)cc1	12.8%	
O=C(c1cccc(C(=O)N2CCN(c3ccc(F)cc3)CC2)c1)N1CCN(c2ccc(F)cc2)CC1	-15.2%	
CC(=O)c1sc(N/N=C\c2ccc(C)cc2)nc1C	-20.4%	
COCCCNC(=O)[C@H]1N2C(=O)c3ccccc3C2SC1(C)C (some centres not stated)		56.2 µM (active)
CCn1c(SCC(=O)c2ccc3ccccc3c2)nnc1-c1cccs1	-21.9%	
COc1ccc(Cn2c(=S)[nH]c3cc(C(=O)N4CCCCC4)ccc3c2=O)cc1	-3.09%	
Cn1cc(-c2nc3cnc(N4CCNCC4)nc3n(CCc3ccccc3)c2=O)c2ccccc21		39.8 µM (active)
CCN1CCN(CCNC(=O)c2ccc(/C=C3/Sc4ccccc4N(Cc4cccc(C)c4)C3=O)cc2)CC1		39.8 µM (active)
O=CN1CCN(C(=O)c2ccc3c(c2)OCO3)CC1	5.66%	
CCCc1cc(=O)oc2c(C)c(OCC(=O)Nc3ccccn3)ccc12	-8.94%	
CCCOC1CCCN(C(=O)c2cc(COc3cncc(Cl)c3)on2)C1 (configuration not stated)	-1.29%	
Cc1ccc(Cc2nc(-c3cccc(C)c3)no2)cc1	12.9%	

SMILES	largest response in the series, negative = inhibition	Potency
CCn1c2ccccc2c2cc(NC(=O)Nc3ccc([N+](=O)[O-])cc3C)ccc21		56.2 µM (active)
Cc1csc(NC(=O)CN2CCCCCC2)n1		79.4 µM (active)
CCOC(=O)CSc1nccc(N(C)C)c1C#N	-4.04%	
COc1ccc(C(=O)n2nc(C)c(Br)c2C)cc1OC	16.8%	
COc1ccc(CNC(=O)C2CCN(C(=O)c3ccco3)CC2)cc1	5.46%	
O=C(NCCc1cccc(F)c1)C1CCCN(c2nc3ccccc3s2)C1 (configuration not stated)	-6.45%	
COc1ccccc1C(=O)N/C(=C/c1ccc2c(c1)OCO2)C(=O)Nc1cccc(C(=O)O)c1	-9.69%	
O=c1/c(=C/c2ccc(CNS(=O)(=O)c3ccccc3)o2)sc2n1CCN=2		50.1 µM (active)
CCCCC(=O)Nc1nnc(S(=O)(=O)N(C)Cc2ccco2)s1	-1.11%	
O=C(O)c1cccc(S(=O)(=O)Nc2ccc(O)cc2Sc2nc3ccccc3s2)c1	-29.2%	
C(=N\Nc1ccc2ccccc2n1)/c1ccc2c(c1)OCO2		50.1 µM (active)
COc1cc(/C=N/N2CCN(c3ccccc3)CC2)ccc1OC(C)=O	16.9%	
Oc1ccc(Br)cc1/C=N/Nc1ccccn1	5.24%	
Cc1cc(=O)[nH]c(SCC(N)=O)c1C#N	-20.3%	
COc1ccc(N2C(=O)CC(Sc3n[nH]c(-c4ccc(C)cc4)n3)C2=O)cc1 (configuration not stated)		25.1 µM (active)
O=S(=O)(c1ccc(F)cc1)N1CCN=C1SCc1cccc(F)c1	5.65%	
COc1cc(/C=C(/NC(=O)c2ccc(Cl)cc2Cl)C(=O)O)cc(OC)c1OC	1.15%	
O=C(NC1CCCC1)c1cc(-c2ccccc2)on1	11.2%	
COc1ccc(S(=O)(=O)N2CCN(C)CC2)c(C)c1	13.7%	
Cc1ccccc1-c1nc(CS(=O)(=O)CC(=O)NC(C)c2ccccc2)c(C)o1 (configuration not stated)	1.96%	
C=CCOc1ccc(/C=C/C(=O)OCC(=O)NC2CCCCCC2)cc1	16.7%	
O=c1[nH]c(=S)[nH]c2[nH]c(=S)[nH]c12		3.16 µM (active)
CC(=O)Nc1ccc(N2C(=O)CC(Sc3nccc(C)n3)C2=O)cc1 (configuration not stated)	11.7%	

SMILES	largest response in the series, negative = inhibition	Potency
S=c1[nH]nc2c3c4c(sc3ncn12)CCCC4		56.2 µM (active)
CC(C)c1cc(C(=O)N/N=C/C(Br)=C/c2ccccc2)n[nH]1	3.6%	
COC(=O)C1=C(C(=O)OC)[C@@H]2N(C)c3ccccc3[C@@]23C[C@@H](C(=O)OC)N(S(=O)(=O)c2ccc(Br)cc2)C3=N1	14%	
NNC(=O)CNC(c1ccccc1)c1cc(Cl)ccc1NC(=O)c1ccccc1 (configuration not stated)	5.82%	
CC(C)c1ccc(NC(=O)Cn2ncc3ccccc32)cc1	13.4%	
Cn1c2ccccc2c(=O)c2c(O)cccc21	1.81%	
CC1CN(C(=S)Nc2ccccc2F)CC(C)O1 (configuration not stated)	-11.5%	
COc1ccc2oc(C(=O)NCC(Cc3ccccc3)N(C)C)c(C)c2c1 (configuration not stated)	-0.769%	
Cc1cccc(C(=O)NNC(=O)c2cccc([N+](=O)[O-])c2)c1	12.7%	
CCOCc1nnc(NC(=O)CCC2CCCCC2)s1	18.1%	
Cn1cc[n+](C)c1COc1ccc(C=O)cc1	12%	
Cc1c(C(=O)N2CCCC2)c(S(=O)(=O)NCC(C)c2ccccc2)c(C)n1C (configuration not stated)	-2.67%	
O=C(NC(=S)Nc1ccccc1C(=O)O)c1ccc(-c2ccc(Br)cc2)o1		31.6 µM (active)
CC(=O)c1ccc(N2CCN(CC(O)c3ccccc3)CC2)cc1 (configuration not stated)	16.5%	
CC(=O)NCCC(=O)Nc1cc(S(=O)(=O)N2CCOCC2)ccc1N1CCOCC1	23.2%	
COc1cccc(C(=O)Nc2nnc(S(=O)(=O)N3CCCCC3)s2)c1	6.22%	
CN(C(=O)COC(=O)c1nc(Cl)ccc1Cl)C1CCS(=O)(=O)C1 (configuration not stated)	11%	
O=C(OCCN=C1NS(=O)(=O)c2ccccc21)c1cccc([N+](=O)[O-])c1	0.751%	
CCCC(C(=O)NC1CCCC1)N(C(=O)Cn1nnc(-c2ccc(C)o2)n1)c1cccc(O)c1 (configuration not stated)	-2.43%	
COc1ccccc1NC(=O)CSc1nnc(CNC(=O)c2ccccc2F)o1	15.2%	
CC(C)(C)OC(=O)NCCCCC1=CC2=CC(=O)C(C)(OC(=O)c3cccs3)C(=O)C2=CO1 (configuration not stated)	-1.92%	
C=CCOC(=O)C(C(C)=O)C(NC(=O)OC)c1ccccc1 (configuration not stated)	17.2%	
O=C(CN1C(=O)c2ccccc2S1(=O)=O)NC1CCCCC1	15.6%	

From PubChem BioAssay AID1490 (National Center for Advancing Translational Sciences (NCATS), 2009)
